About 7,900 targets were measured; listed, in parts, are those with a hit and a random draw of the rest. About 0.6% of all pairs of compound and target were hits.
Experiments:
Assay in all cases: log2 fold change, soluble protein after heating vs DMSO (PISA); higher = thermal stabilisation; K562 cells, 10 uM, 30 min; active = over 0.2 and 3.5 SD of the protein, either way, in both replicates (recomputed)
[1] = compound: CS(=O)(=O)c1ccc(-c2cnc(N)c(C(=O)Nc3ccccc3)n2)cc1
Outline: (§1)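 Soluble protein was defined as the supernatant after 21,000xg for 90 min. It came from K562 cells at 2×10^6 cells/mL given 10 μM compound for 30 min, heated in aliquots for 3 min across 48°C-58°C, pooled, and extracted in PBS with 0.5% NP-40 at 4°C, and was quantified by TMTpro 16plex LC-MS/MS with equalised channel sums. Thermal stability against control samples, from duplicates, is reported as log2 fold change.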

crizotinib = compound: C[C@@H](Oc1cc(-c2cnn(C3CCNCC3)c2)cnc1N)c1c(Cl)ccc(F)c1Cl [crizotinib]
Outline: as §1

[2] = compound: C[C@@H]1COCCN1C2=NC(=NC(=C2)C3(CC3)S(=O)(=O)C)C4=C5C=CNC5=CC=C4
Outline: as §1

[3] = compound: C[C@H](C1=CC=C(C=C1)C(=O)NC2=C3C=CNC3=NC=C2)N
Outline: as §1

duvelisib = compound: C[C@H](Nc1ncnc2nc[nH]c12)c1cc2cccc(Cl)c2c(=O)n1-c1ccccc1 [duvelisib]
Outline: as §1

gandotinib = compound: Cc1cc(Nc2cc(CN3CCOCC3)c3nc(C)c(Cc4ccc(Cl)cc4F)n3n2)n[nH]1 [gandotinib]
Outline: as §1

tozasertib = compound: Cc1cc(Nc2cc(N3CCN(C)CC3)nc(Sc3ccc(NC(=O)C4CC4)cc3)n2)n[nH]1 [tozasertib]
Outline: as §1

[4] = compound: Cc1cc(SCc2sc(-c3ccc(C(F)(F)F)cc3)nc2C)ccc1OCC(=O)O
Outline: as §1

doramapimod = compound: Cc1ccc(-n2nc(C(C)(C)C)cc2NC(=O)Nc2ccc(OCCN3CCOCC3)c3ccccc23)cc1 [doramapimod]
Outline: as §1

ispinesib = compound: Cc1ccc(C(=O)N(CCCN)[C@@H](c2nc3cc(Cl)ccc3c(=O)n2Cc2ccccc2)C(C)C)cc1 [ispinesib]
Outline: as §1

bafetinib = compound: Cc1ccc(NC(=O)c2ccc(CN3CC[C@H](N(C)C)C3)c(C(F)(F)F)c2)cc1Nc1nccc(-c2cncnc2)n1 [bafetinib]
Outline: as §1

[5] = compound: Cc1cccc(CC(=O)N2CCc3c2ccc(-c2cn(C)c4ncnc(N)c24)c3F)n1
Outline: as §1

nilotinib = compound: Cc1cn(-c2cc(NC(=O)c3ccc(C)c(Nc4nccc(-c5cccnc5)n4)c3)cc(C(F)(F)F)c2)cn1 [nilotinib]
Outline: as §1

[6] = compound: Cc1nc(Nc2n[nH]c3c2CN(C(=O)N[C@H](CN(C)C)c2ccccc2)C3(C)C)c2sccc2n1
Outline: as §1

dasatinib = compound: Cc1nc(Nc2ncc(C(=O)Nc3c(C)cccc3Cl)s2)cc(N2CCN(CCO)CC2)n1 [dasatinib]
Outline: as §1

[7] = compound: Cc1ncc(-c2ccnc(Nc3ccc(S(C)(=O)=O)cc3)n2)n1C(C)C
Outline: as §1

[8] = compound: Cn1cc(-c2ccc3c(c2)CCN3C(=O)Cc2cccc(C(F)(F)F)c2)c2c(N)ncnc21
Outline: as §1

[9] = compound: Cn1cc(-c2ccc3nnc(C(F)(F)c4ccc5ncccc5c4)n3n2)cn1
Outline: as §1

tipifarnib = compound: Cn1cncc1[C@@](N)(c1ccc(Cl)cc1)c1ccc2c(c1)c(-c1cccc(Cl)c1)cc(=O)n2C [tipifarnib]
Outline: as §1

mubritinib = compound: FC(F)(F)c1ccc(/C=C/c2nc(COc3ccc(CCCCn4ccnn4)cc3)co2)cc1 [mubritinib]
Outline: as §1

Measured: log2 fold change

SLC18B1 (UniProt Q6NT16)
active: crizotinib -0.404
inactive: [1] 0.027 | [2] 0.06 | [3] -0.034 | duvelisib 0.047 | gandotinib 0.092 | tozasertib -0.097 | [4] -0.07 | doramapimod -0.002 | ispinesib -0.193 | bafetinib -0.071 | [5] 0 | nilotinib -0.024 | [6] 0.04 | dasatinib 0.063 | [7] -0.016 | [8] 0.034 | [9] 0.198 | tipifarnib -0.029 | mubritinib -0.018

RBM4 (UniProt Q9BWF3)
Sequence of UniProt Q9BWF3 (Q9BWF3 whole entry, looked up): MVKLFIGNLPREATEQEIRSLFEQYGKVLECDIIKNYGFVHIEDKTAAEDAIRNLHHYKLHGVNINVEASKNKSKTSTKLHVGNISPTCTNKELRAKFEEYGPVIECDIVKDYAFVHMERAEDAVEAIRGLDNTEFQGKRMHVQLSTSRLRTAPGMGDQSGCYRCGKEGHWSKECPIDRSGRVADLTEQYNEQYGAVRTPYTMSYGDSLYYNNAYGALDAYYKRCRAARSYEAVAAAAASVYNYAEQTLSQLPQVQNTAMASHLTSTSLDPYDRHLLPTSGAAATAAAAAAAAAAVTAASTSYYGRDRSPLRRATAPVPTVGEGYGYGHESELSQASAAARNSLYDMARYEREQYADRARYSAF
inactive: [1] -0.024 | crizotinib -0.04 | [2] -0.081 | [3] 0.06 | duvelisib -0.058 | gandotinib -0.037 | tozasertib -0.023 | [4] 0.021 | doramapimod 0.021 | ispinesib -0.094 | bafetinib -0.049 | [5] -0.01 | nilotinib -0.047 | [6] -0.095 | dasatinib -0.033 | [7] -0.039 | [8] -0.054 | [9] -0.063 | tipifarnib -0.013 | mubritinib -0.082

SLC12A9 (UniProt Q9BXP2)
Sequence of UniProt Q9BXP2 (Q9BXP2 whole entry, looked up): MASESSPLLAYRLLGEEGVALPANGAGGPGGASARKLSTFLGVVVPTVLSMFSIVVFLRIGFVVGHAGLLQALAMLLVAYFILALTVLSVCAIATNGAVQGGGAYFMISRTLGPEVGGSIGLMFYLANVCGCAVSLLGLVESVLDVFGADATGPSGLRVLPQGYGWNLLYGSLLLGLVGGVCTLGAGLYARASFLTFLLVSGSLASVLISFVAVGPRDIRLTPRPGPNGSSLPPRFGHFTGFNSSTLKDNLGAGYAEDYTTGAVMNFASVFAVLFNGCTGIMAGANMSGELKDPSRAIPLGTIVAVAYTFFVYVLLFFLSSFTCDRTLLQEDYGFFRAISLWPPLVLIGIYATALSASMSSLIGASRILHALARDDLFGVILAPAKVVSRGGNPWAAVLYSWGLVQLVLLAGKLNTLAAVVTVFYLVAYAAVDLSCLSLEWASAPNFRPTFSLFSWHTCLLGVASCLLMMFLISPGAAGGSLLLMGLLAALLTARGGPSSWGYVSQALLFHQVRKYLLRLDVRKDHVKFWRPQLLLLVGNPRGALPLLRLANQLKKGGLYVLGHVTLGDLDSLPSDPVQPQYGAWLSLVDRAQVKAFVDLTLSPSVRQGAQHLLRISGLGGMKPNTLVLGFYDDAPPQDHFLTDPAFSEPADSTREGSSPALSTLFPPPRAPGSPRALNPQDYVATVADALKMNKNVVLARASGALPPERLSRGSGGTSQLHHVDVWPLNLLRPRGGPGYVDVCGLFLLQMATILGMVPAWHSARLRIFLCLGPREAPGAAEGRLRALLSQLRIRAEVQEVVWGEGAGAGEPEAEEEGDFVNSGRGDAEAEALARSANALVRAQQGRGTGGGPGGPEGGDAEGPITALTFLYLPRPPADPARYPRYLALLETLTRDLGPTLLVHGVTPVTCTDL
active: crizotinib -0.315 | ispinesib -0.713
inactive: [1] -0.071 | [2] -0.022 | [3] 0.016 | duvelisib -0.038 | gandotinib -0.16 | tozasertib 0.001 | [4] -0.074 | doramapimod -0.012 | bafetinib -0.088 | [5] 0.023 | nilotinib -0.069 | [6] 0.05 | dasatinib 0.057 | [7] -0.066 | [8] 0.008 | [9] -0.006 | tipifarnib 0.025 | mubritinib 0.001

SEC31A (UniProt O94979)
Sequence of UniProt O94979 (O94979 whole entry, looked up): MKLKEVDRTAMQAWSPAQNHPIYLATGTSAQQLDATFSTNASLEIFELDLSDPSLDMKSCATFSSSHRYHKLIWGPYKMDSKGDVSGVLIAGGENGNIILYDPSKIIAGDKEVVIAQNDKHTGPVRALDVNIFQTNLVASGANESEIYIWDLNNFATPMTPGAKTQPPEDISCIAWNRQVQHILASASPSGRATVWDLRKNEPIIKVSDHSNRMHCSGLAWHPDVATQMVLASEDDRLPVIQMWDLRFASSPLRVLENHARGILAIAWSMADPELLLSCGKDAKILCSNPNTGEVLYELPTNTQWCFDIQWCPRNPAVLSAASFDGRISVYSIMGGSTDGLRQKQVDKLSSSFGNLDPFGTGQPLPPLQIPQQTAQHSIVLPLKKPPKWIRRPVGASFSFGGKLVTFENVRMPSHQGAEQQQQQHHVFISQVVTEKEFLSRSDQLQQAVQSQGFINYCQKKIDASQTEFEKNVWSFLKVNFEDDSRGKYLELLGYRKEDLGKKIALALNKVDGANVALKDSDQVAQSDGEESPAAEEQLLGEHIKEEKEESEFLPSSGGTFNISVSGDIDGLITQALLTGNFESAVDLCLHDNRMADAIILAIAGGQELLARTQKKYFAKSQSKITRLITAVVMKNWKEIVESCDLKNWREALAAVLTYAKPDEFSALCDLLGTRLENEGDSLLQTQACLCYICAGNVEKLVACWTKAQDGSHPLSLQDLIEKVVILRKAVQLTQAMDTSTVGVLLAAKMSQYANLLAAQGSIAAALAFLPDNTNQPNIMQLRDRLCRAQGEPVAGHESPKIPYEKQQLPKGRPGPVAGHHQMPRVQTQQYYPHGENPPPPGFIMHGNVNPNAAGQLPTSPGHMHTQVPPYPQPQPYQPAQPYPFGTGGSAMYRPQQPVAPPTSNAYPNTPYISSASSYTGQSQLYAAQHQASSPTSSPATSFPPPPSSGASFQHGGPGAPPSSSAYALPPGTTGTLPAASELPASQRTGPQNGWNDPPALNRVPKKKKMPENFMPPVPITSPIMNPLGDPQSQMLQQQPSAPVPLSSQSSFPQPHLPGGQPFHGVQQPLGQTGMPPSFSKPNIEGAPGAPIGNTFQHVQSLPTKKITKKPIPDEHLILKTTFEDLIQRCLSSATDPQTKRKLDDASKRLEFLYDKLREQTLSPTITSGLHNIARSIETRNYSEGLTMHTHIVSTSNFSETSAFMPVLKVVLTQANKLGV
inactive: [1] 0.045 | crizotinib -0.011 | [2] 0.007 | [3] 0.084 | duvelisib 0.004 | gandotinib -0.158 | tozasertib 0.049 | [4] 0.064 | doramapimod 0 | ispinesib 0.034 | bafetinib 0.011 | [5] 0.019 | nilotinib -0.11 | [6] -0.042 | dasatinib -0.134 | [7] 0.054 | [8] -0.031 | [9] -0.057 | tipifarnib -0.065 | mubritinib 0.079

RPS9 (UniProt P46781)
inactive: [1] -0.075 | crizotinib 0.02 | [2] -0.401 | [3] 0.278 | duvelisib -0.146 | gandotinib 0.188 | tozasertib 0.055 | [4] 0.024 | doramapimod 0.174 | ispinesib -0.04 | bafetinib 0.318 | [5] -0.001 | nilotinib 0.003 | [6] 0.206 | dasatinib 0.106 | [7] -0.035 | [8] -0.176 | [9] -0.088 | tipifarnib 0.067 | mubritinib -0.09

RPS15 (UniProt P62841)
inactive: [1] 0.032 | crizotinib 0 | [2] -0.174 | duvelisib -0.078 | gandotinib 0.137 | tozasertib -0.071 | [4] -0.045 | doramapimod 0.032 | ispinesib -0.003 | bafetinib 0.087 | [5] -0.09 | nilotinib 0.033 | [6] 0.221 | dasatinib 0.133 | [7] -0.106 | [8] -0.194 | [9] -0.027 | tipifarnib 0.082 | mubritinib -0.044
active: [3] 0.45

RABGGTA (UniProt Q92696)
Sequence of UniProt Q92696 (Q92696 whole entry, looked up): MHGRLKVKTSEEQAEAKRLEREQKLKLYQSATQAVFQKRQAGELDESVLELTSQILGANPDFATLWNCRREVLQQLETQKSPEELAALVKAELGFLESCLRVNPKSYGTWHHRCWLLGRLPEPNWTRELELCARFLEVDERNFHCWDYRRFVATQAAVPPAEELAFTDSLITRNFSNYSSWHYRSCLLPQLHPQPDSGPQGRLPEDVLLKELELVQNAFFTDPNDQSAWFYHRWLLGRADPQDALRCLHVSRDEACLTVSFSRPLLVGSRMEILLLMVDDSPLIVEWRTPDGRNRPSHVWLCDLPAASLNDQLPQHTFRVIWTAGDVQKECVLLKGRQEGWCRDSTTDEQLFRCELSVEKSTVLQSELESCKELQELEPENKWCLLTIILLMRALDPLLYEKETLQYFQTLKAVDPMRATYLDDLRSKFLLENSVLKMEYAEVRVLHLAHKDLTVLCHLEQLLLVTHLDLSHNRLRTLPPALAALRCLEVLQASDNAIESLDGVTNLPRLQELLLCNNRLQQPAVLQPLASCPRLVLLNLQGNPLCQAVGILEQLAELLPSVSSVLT
inactive: [1] -0.035 | crizotinib -0.076 | [2] 0.046 | [3] -0.058 | duvelisib 0.045 | gandotinib -0.004 | tozasertib -0.036 | [4] -0.008 | doramapimod 0.017 | ispinesib 0.026 | bafetinib -0.019 | [5] 0.027 | nilotinib 0.033 | [6] -0.088 | dasatinib 0.076 | [7] -0.076 | [8] 0.089 | [9] -0.015 | tipifarnib 0.08 | mubritinib 0.002

RIC8A isoform 3 (UniProt Q9NPQ8)
Sequence of UniProt Q9NPQ8 (Q9NPQ8 whole entry, looked up): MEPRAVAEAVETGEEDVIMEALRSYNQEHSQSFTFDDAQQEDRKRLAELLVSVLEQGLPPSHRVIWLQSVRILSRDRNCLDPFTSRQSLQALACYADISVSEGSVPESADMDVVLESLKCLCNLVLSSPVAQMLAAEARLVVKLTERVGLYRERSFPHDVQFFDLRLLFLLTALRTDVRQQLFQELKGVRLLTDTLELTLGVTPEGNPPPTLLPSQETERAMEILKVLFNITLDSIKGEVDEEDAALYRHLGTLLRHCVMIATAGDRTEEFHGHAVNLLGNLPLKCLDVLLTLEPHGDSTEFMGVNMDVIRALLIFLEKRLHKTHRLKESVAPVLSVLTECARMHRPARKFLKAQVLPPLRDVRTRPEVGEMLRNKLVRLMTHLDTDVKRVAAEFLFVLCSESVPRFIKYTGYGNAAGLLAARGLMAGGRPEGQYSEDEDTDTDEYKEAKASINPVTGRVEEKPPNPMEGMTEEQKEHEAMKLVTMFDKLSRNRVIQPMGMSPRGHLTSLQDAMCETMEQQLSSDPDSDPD
inactive: [1] 0.042 | crizotinib -0.085 | [2] -0.036 | [3] 0.094 | duvelisib 0.036 | gandotinib -0.038 | tozasertib 0.177 | [4] 0.193 | doramapimod 0.094 | ispinesib -0.145 | bafetinib 0.042 | [5] -0.062 | nilotinib -0.041 | [6] -0.043 | dasatinib -0.108 | [7] 0.088 | [8] 0.03 | [9] 0.014 | tipifarnib -0.1 | mubritinib -0.095

RUFY1 (UniProt Q96T51)
Sequence of UniProt Q96T51 (Q96T51 whole entry, looked up): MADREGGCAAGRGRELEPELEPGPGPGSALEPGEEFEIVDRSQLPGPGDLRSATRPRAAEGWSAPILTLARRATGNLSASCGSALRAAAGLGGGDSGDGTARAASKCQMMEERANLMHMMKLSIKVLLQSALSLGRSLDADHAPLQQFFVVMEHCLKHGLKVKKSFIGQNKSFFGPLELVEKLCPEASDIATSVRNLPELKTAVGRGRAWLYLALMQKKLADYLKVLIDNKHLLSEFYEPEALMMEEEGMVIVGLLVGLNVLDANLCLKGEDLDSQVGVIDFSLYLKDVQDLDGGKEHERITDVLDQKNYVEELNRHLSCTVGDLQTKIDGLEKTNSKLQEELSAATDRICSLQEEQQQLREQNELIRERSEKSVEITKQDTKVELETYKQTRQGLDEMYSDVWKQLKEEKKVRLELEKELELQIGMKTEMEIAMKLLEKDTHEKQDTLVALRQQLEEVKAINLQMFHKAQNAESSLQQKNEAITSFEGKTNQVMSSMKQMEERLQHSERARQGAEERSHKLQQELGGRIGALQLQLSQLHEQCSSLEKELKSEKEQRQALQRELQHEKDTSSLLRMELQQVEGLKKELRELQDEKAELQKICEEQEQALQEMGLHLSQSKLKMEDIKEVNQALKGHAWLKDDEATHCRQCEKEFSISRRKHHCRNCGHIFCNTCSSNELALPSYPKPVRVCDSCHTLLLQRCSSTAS
inactive: [1] -0.04 | crizotinib -0.003 | [2] -0.034 | [3] 0.075 | duvelisib -0.005 | gandotinib -0.029 | tozasertib 0.166 | [4] 0.118 | doramapimod 0.032 | ispinesib -0.065 | bafetinib -0.052 | [5] 0.077 | nilotinib -0.066 | [6] -0.086 | dasatinib -0.11 | [7] 0.067 | [8] -0.061 | [9] 0.05 | tipifarnib -0.062 | mubritinib -0.001

RAC1 (UniProt P63000)
inactive: [1] -0.094 | crizotinib 0 | [2] -0.04 | [3] -0.06 | duvelisib 0.001 | gandotinib -0.037 | tozasertib 0.065 | [4] -0.044 | doramapimod 0.112 | ispinesib 0.024 | bafetinib 0.184 | [5] -0.017 | nilotinib 0.073 | [6] 0.045 | dasatinib 0.007 | [7] 0.048 | [8] 0.024 | [9] -0.037 | tipifarnib 0.106 | mubritinib 0.026

RARS2 (UniProt Q5T160)
inactive: [1] -0.026 | crizotinib -0.016 | [2] 0.091 | [3] -0.021 | duvelisib 0.018 | gandotinib -0.075 | tozasertib 0.01 | [4] 0.019 | doramapimod -0.017 | ispinesib -0.033 | bafetinib -0.148 | [5] 0.104 | nilotinib -0.039 | [6] 0.019 | dasatinib -0.023 | [7] -0.006 | [8] 0.061 | [9] 0.012 | tipifarnib -0.008 | mubritinib 0.075

RPS6KA3 (UniProt P51812)
active: [6] -0.798
inactive: [1] 0.023 | crizotinib -0.107 | [2] 0.024 | [3] -0.177 | duvelisib 0.02 | gandotinib -0.019 | tozasertib 0.103 | [4] 0.032 | doramapimod -0.066 | ispinesib -0.017 | bafetinib -0.065 | [5] 0.046 | nilotinib 0.035 | dasatinib -0.195 | [7] -0.019 | [8] -0.022 | [9] 0.031 | tipifarnib -0.028 | mubritinib 0.02

SCCPDH (UniProt Q8NBX0)
active: tipifarnib 0.419
inactive: [1] 0.074 | crizotinib 0.333 | [2] 0.058 | [3] -0.093 | duvelisib 0.068 | gandotinib 0.313 | tozasertib -0.018 | [4] 0.124 | doramapimod 0.007 | ispinesib 0.081 | bafetinib 0.161 | [5] -0.046 | nilotinib 0.189 | [6] 0.019 | dasatinib 0.008 | [7] 0.174 | [8] 0.273 | [9] -0.074 | mubritinib 0.104

RAB3IL1 (UniProt Q8TBN0)
Sequence of UniProt Q8TBN0 (Q8TBN0 whole entry, looked up): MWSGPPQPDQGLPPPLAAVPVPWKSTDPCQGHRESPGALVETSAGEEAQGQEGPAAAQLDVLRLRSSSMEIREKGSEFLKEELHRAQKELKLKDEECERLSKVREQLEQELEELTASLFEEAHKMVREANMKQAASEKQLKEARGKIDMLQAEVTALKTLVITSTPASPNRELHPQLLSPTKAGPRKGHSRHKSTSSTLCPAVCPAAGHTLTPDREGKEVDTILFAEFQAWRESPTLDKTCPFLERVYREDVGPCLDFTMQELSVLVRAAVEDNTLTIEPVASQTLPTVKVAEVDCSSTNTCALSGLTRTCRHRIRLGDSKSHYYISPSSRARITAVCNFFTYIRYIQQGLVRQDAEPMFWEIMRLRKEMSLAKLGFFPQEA
inactive: [1] 0.009 | crizotinib 0.086 | [2] 0.071 | [3] 0.031 | duvelisib 0.026 | gandotinib 0.012 | tozasertib 0 | [4] -0.009 | doramapimod -0.021 | ispinesib 0.04 | bafetinib -0.025 | [5] 0.034 | nilotinib -0.016 | [6] 0.012 | dasatinib -0.054 | [7] -0.015 | [8] -0.007 | [9] 0.002 | tipifarnib -0.051 | mubritinib 0.017

ROCK1 (UniProt Q13464)
inactive: [1] 0.016 | crizotinib -0.017 | [2] 0.042 | duvelisib -0.019 | gandotinib -0.025 | tozasertib 0.015 | [4] 0.027 | doramapimod -0.025 | ispinesib -0.069 | bafetinib -0.017 | [5] -0.006 | nilotinib -0.03 | [6] 0.007 | dasatinib -0.028 | [7] 0.034 | [8] -0.006 | [9] 0.01 | tipifarnib -0.037 | mubritinib 0.062

RHEB (UniProt Q15382)
Sequence of UniProt Q15382 (Q15382 whole entry, looked up): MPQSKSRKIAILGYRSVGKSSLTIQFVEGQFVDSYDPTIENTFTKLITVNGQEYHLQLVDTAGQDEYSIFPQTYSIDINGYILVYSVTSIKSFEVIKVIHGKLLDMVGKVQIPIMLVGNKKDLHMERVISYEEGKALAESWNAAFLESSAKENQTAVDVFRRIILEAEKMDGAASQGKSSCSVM
inactive: [1] -0.001 | crizotinib 0.038 | [2] 0.096 | [3] -0.041 | duvelisib 0.021 | gandotinib -0.097 | tozasertib -0.025 | [4] -0.009 | doramapimod -0.018 | ispinesib 0.042 | bafetinib 0.01 | [5] 0.004 | nilotinib -0.027 | [6] 0.001 | dasatinib 0.004 | [7] 0.04 | [8] 0.035 | [9] 0.001 | tipifarnib -0.042 | mubritinib 0.004
